# From PubChem BioAssay
# Activity calls are given as the source filed them.
# Experiments:
# Albumin (Bos taurus) = Albumin (Bos taurus) (UniProt P02769); assay: bovine serum albumin binders on microarray, profiling panel, artefact control for SMM control protein annotation, biochemical, small-molecule microarray, Alexa647 label, 635/667 nm fluorescence (AID 1118); settings: BSA-A647 binding, fluorescence 635 nm, higher = more signal;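 also: score merges 667 nm emission intensity and signal-to-noise per printed compound spot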
# [1] = small-molecule microarray binders of probe aXIP, primary screen, biochemical, NeuroSMM set, 635/667 nm fluorescence (AID 1119); settings: higher = more signal, called active from +8 up or from −8 down;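 also: probe is the protein aXip251-270 applied at 1 µg/mL to compound-printed slides; binding of probe to printed compounds measured as 667 nm fluorescence plus signal to noise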
# [2] = small-molecule binders of probe aNOTCH3, primary screen, biochemical, small-molecule microarray, 635/667 nm fluorescence (AID 1120); settings: higher = more signal;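 also: probe is a biotin-tagged antibody raised against NOTCH3 rather than NOTCH3 protein; score merges spot fluorescence near 667 nm with spot signal to noise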
# [3] = small-molecule binders of probe aNOTCH2, primary screen, biochemical, small-molecule microarray, 635/667 nm fluorescence (AID 1121); settings: higher = more signal;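 also: score merges feature fluorescence read at 667 nm with its signal to noise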
# [4] = target: Carbonic anhydrase 2 (Homo sapiens) (UniProt P00918); assay: CAII small-molecule binders, profiling panel, biochemical, small-molecule microarray, Alexa647-labelled CAII (AID 1122); settings: CAII-A647 binding fluorescence, higher = more signal
# [5] = COS7 lysate on small-molecule microarray, probe aHis, 635 nm (AID 1123); settings: COS7 cell lysate, fluorescence, higher = more signal;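 also: z-score combines 667nm fluorescence intensity with signal-to-noise per printed compound spot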
# [6] = compound binding in COS7 lysate, probe aLAP1, primary screen, cell lysate, small-molecule microarray (AID 1124); settings: probe aLAP1, fluorescence, higher = more signal;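 also: lysate comes from COS7 cells expressing LAP1 and is applied at 0.3 µg/mL; score merges spot fluorescence near 667 nm with signal-to-noise over triplicate slides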
# Sam68 (KHDRBS1) = assay: Sam68 small-molecule binders, primary screen, biochemical, small-molecule microarray, 635 nm fluorescence (AID 1125); settings: small-molecule microarray binding, higher = more signal;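 also: score merges 667 nm channel intensity with signal to noise over triplicate slides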
# [7] = tested on: Chordin-like protein 2 (CHRDL2); assay: CHRDL2 small-molecule binders, primary screen, biochemical, small-molecule microarray, 635 nm fluorescence (AID 1126); settings: small-molecule microarray binding, fluorescence 635 nm; higher = more signal;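 also: printed compound slides probed with Chrdl2 protein at 4 µg/mL for 1 h at 4 C; score merges 667 nm emission intensity with signal to noise over three replicate slides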
# [8] = target: Concanavalin-A (Canavalia ensiformis) (UniProt P02866); assay: ConA small-molecule binders, primary screen, artefact control for SMM control protein annotation, biochemical, small-molecule microarray, Alexa647 label, 635 nm (AID 1127); settings: ConA-A647 binding fluorescence, higher = more signal;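 also: z combines 667 nm emission intensity with signal-to-noise across three replicate slides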
# [9] = anti-His antibody binders, primary screen, artefact control for SMM control protein annotation, biochemical, small-molecule microarray, 635 nm fluorescence (AID 1128); settings: anti-His Alexa647 antibody binding, higher = more signal;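 also: score merges feature fluorescence with signal-to-noise for each printed compound spot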
# [10] = tested on: Human papillomavirus type 1a E7 protein (residues 1-88); assay: HPV1a E7 small-molecule binders, primary screen, biochemical, small-molecule microarray, residues 1-88, 635 nm (AID 1129); settings: small-molecule microarray binding, fluorescence 635 nm; higher = more signal
# [11] = target: Focal adhesion kinase 1 (Homo sapiens) (UniProt Q05397); assay: small-molecule microarray binders of FAK, primary screen, biochemical, 635/667 nm fluorescence, BSA, DTT (AID 1130); settings: PTK2 binding, 635 nm fluorescence, higher = more signal;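 also: composite of spot emission at 667 nm and signal to noise over triplicate slides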
# [12] = tested on: Fibrinogen (Alexa647-labelled); assay: fibrinogen binders on compound microarrays, profiling panel, artefact control for SMM control-protein annotation, biochemical, small-molecule microarray, 635/667 nm fluorescence (AID 1131); settings: fibrinogen-A647 binding fluorescence, higher = more signal;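 also: z-score merges 667 nm fluorescence with per-spot signal-to-noise over triplicate slides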
# [13] = target: Follistatin (Homo sapiens) (UniProt P19883); assay: follistatin binders on small-molecule microarrays, primary screen, biochemical, small-molecule microarray, 635/667 nm fluorescence (AID 1132); settings: FST binding, 635 nm fluorescence, higher = more signal
# [14] = target: Fibroblast growth factor 2 (Homo sapiens) (UniProt P09038); assay: FGF2 binders on small-molecule microarrays, primary screen, biochemical, small-molecule microarray, 635/667 nm fluorescence (AID 1133); settings: small-molecule microarray binding, FGF2, fluorescence 635/667; higher = more signal
# [15] = mitochondrial membrane potential change in A549 cells, profiling panel, cell-based, JC-1 fluorescence, basal, 24 h, 100 nL (AID 1138); settings: higher = more signal;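 also: A549 lung adenocarcinoma cells under basal conditions with no added stimulus; test concentration not given here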
# Lefty1 = Lefty1 binders on small-molecule microarrays, primary screen, biochemical, small-molecule microarray, 635/667 nm fluorescence (AID 1139); settings: small-molecule microarray binding, fluorescence 635/667; higher = more signal
# [16] = tested on: wheat germ agglutinin (Triticum aestivum), Alexa647-labelled; assay: wheat germ agglutinin binders on compound microarrays, profiling panel, artefact control for SMM control-protein annotation, biochemical, small-molecule microarray, 635/667 nm fluorescence (AID 1140); settings: WGA-A647 binding, 635 nm fluorescence, higher = more signal;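 also: score merges 667 nm feature emission with signal to noise over triplicate slides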
# [17] = target: Luciferin 4-monooxygenase (Photinus pyralis) (UniProt P08659); assay: firefly luciferase enzyme inhibitors, primary screen, biochemical, luminescence, purified enzyme, 2006 set (AID 1141); settings: SteadyGlo luminescence, 30 min, higher = more signal, called active from +8 up or from −8 down;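 also: cell-free assay with purified firefly luciferase at 100 ng per well in PBS; test concentration not given here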
# Chain of Luciferin 4-monooxygenase (Photinus pyralis) (P08659 whole entry, looked up): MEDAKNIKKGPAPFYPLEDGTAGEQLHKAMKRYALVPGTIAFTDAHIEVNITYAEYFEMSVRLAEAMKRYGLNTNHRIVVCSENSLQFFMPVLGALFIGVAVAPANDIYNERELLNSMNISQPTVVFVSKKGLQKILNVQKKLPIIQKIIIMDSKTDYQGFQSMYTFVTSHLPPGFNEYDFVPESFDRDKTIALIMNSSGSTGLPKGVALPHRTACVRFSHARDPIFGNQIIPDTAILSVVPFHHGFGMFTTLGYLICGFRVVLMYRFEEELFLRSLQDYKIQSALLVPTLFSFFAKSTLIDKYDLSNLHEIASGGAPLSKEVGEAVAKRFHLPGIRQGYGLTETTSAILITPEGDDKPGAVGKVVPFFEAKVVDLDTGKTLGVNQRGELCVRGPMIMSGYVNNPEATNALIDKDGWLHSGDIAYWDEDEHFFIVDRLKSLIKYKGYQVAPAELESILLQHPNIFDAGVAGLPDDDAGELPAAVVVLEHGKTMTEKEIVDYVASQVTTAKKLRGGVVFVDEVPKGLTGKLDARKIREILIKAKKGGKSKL
# Chain of Fibroblast growth factor 2 (Homo sapiens) (P09038 whole entry, looked up): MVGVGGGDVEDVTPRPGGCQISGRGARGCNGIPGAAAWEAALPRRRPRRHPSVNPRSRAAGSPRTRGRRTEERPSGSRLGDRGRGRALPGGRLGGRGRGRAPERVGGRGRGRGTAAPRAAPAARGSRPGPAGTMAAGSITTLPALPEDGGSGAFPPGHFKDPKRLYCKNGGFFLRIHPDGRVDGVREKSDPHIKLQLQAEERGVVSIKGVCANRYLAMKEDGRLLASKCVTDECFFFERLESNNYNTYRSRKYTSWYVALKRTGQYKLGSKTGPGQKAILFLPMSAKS
# Chain of Concanavalin-A (Canavalia ensiformis) (P02866 whole entry, looked up): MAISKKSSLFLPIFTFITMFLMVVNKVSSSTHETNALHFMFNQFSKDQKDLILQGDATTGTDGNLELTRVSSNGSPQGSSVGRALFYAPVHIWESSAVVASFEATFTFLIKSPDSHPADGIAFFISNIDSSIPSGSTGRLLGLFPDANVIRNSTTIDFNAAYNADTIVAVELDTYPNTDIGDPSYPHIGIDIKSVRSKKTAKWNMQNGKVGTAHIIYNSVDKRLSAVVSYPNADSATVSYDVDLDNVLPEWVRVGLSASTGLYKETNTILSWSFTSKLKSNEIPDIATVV
# Chain of Albumin (Bos taurus) (P02769 whole entry, looked up): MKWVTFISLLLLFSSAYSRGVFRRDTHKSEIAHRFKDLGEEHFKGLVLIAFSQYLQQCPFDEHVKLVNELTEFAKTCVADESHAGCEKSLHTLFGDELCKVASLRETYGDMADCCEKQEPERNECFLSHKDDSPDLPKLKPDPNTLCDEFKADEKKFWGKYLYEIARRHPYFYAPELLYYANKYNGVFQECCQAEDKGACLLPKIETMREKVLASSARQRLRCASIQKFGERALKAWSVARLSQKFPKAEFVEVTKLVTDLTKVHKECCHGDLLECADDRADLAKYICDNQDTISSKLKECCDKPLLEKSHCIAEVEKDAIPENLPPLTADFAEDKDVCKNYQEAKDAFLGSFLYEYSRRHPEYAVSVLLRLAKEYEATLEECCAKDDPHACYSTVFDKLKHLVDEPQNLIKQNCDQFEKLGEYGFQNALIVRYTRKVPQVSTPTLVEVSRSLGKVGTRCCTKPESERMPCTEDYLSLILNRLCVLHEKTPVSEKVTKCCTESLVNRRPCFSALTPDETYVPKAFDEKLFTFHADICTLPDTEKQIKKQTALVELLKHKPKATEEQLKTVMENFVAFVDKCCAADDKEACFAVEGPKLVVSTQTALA
# Chain of Follistatin (Homo sapiens) (P19883 whole entry, looked up): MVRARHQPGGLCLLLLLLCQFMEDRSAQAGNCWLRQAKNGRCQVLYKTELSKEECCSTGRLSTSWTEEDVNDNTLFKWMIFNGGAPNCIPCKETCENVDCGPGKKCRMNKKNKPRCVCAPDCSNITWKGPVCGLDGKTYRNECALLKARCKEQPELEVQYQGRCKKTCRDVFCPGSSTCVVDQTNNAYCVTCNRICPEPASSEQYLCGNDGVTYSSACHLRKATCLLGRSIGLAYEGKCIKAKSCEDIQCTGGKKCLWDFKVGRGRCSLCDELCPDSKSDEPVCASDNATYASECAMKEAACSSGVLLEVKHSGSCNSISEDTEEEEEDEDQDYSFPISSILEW
# Chain of Focal adhesion kinase 1 (Homo sapiens) (Q05397 whole entry, looked up): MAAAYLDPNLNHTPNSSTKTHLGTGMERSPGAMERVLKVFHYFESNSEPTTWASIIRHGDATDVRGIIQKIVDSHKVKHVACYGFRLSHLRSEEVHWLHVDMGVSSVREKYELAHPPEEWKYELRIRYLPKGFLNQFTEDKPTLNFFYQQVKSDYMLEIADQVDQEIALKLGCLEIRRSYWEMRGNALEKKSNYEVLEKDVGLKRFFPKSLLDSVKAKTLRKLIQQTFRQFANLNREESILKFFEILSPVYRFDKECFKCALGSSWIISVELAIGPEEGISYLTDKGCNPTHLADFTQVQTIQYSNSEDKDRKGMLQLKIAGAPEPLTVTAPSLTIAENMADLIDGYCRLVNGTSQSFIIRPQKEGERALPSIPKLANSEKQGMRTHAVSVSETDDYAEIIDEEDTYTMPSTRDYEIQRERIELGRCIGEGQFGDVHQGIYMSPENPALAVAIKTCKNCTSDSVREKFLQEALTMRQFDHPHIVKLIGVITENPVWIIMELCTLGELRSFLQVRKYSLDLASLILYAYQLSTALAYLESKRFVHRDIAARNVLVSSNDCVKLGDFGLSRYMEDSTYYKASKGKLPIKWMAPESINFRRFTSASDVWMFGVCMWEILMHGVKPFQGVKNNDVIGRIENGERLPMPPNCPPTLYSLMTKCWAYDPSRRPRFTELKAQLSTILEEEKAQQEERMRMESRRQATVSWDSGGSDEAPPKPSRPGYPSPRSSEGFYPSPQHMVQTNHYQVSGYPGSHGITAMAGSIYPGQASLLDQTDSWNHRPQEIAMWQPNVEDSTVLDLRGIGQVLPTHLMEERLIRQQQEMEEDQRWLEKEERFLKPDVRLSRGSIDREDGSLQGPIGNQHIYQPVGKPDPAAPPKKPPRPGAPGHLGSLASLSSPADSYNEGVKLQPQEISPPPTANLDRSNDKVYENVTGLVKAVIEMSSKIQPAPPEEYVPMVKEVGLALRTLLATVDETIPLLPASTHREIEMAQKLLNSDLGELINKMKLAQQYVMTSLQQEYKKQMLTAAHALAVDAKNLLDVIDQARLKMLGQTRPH
compound,measurement,setting,value
C[C@@H]1CC[C@H]2C(=O)OC(Cc3ccccc3)CN2[C@H]1c1ccc(Br)cc1 (stereo not given in full),composite z-score,Albumin (Bos taurus),0.525
same,composite Z-score,[1],-0.014 (inactive)
same,composite z-score,[2],-0.0362
same,composite z-score,[3],-0.198
same,composite z-score,[4],0.186
same,composite z-score,[5],0.712
same,composite z-score,[6],0.509
same,composite z-score,Sam68 (KHDRBS1),0.64
same,composite z-score,[7],0.257
same,composite z-score,[8],0.494
same,composite z-score,[9],0.227
same,composite z-score,[10],0.238
same,composite z-score,[11],-0.0103
same,composite z-score,[12],0.853
same,composite z-score,[13],0.329
same,composite z-score,[14],0.867
same,z-score,[15],1.57
same,composite z-score,Lefty1,0.789
same,composite z-score,[16],0.339
same,z-score,[17],-0.679 (inactive)
COc1ccc(COC(=O)NN=C2C[C@@H](O)[C@@H](O)[C@@H]3[C@@H]4C(=O)N(C[C@@H]5CCCO5)C(=O)[C@@H]4CC[C@H]23)cc1,composite z-score,Albumin (Bos taurus),0.533
same,composite Z-score,[1],-0.713 (inactive)
same,composite z-score,[2],0.0562
same,composite z-score,[3],-0.0811
same,composite z-score,[4],-0.283
same,composite z-score,[5],0.121
same,composite z-score,[6],-0.341
same,composite z-score,Sam68 (KHDRBS1),-0.624
same,composite z-score,[7],0.144
same,composite z-score,[8],-0.826
same,composite z-score,[9],-0.156
same,composite z-score,[10],-0.309
same,composite z-score,[11],0.0444
same,composite z-score,[12],-0.269
same,composite z-score,[13],-1.13
same,composite z-score,[14],-0.902
same,z-score,[15],-0.252
same,composite z-score,Lefty1,-1.1
same,composite z-score,[16],0.128
same,z-score,[17],0.917 (inactive)
CCOC(=O)[C@H](Cc1ccccc1)NC(=O)CCC1CC(OC(=O)NCCc2ccc(F)cc2)CC2(CCCC(COC(=O)NCCOc3ccccc3)O2)O1 (stereo not given in full),composite z-score,Albumin (Bos taurus),0.595
same,composite Z-score,[1],-0.275 (inactive)
same,composite z-score,[2],0.0833
same,composite z-score,[3],-0.0189
same,composite z-score,[4],0.0403
same,composite z-score,[5],0.585
same,composite z-score,[6],0.283
same,composite z-score,Sam68 (KHDRBS1),1.29
same,composite z-score,[7],0.508
same,composite z-score,[8],0.909
same,composite z-score,[9],0.569
same,composite z-score,[10],1.18
same,composite z-score,[11],0.237
same,composite z-score,[12],0.855
same,composite z-score,[13],0.557
same,composite z-score,[14],1.24
same,z-score,[15],0.678
same,composite z-score,Lefty1,1.29
same,composite z-score,[16],0.362
same,z-score,[17],0.46 (inactive)
O=C1C2=CC[C@H]3C(=O)N(Cc4ccccc4)C(=O)[C@H]3[C@H]2[C@H](O)[C@@H]2O[C@H]12,composite z-score,Albumin (Bos taurus),-0.356
same,composite Z-score,[1],0.0144 (inactive)
same,composite z-score,[2],-0.199
same,composite z-score,[3],-0.167
same,composite z-score,[4],0.0372
same,composite z-score,[5],-0.458
same,composite z-score,[6],-0.11
same,composite z-score,Sam68 (KHDRBS1),0.085
same,composite z-score,[7],0.343
same,composite z-score,[8],-0.707
same,composite z-score,[9],0.198
same,composite z-score,[10],0.111
same,composite z-score,[11],-0.36
same,composite z-score,[12],0.739
same,composite z-score,[13],-0.267
same,composite z-score,[14],-0.022
same,z-score,[15],-0.447
same,composite z-score,Lefty1,-0.423
same,composite z-score,[16],0.254
same,z-score,[17],-0.174 (inactive)
CCOC(=O)CCN1C(=O)[C@H]2[C@H]3[C@H](O)[C@H](O)CC(=NOCC=C(C)CCC=C(C)C)[C@@H]3CC[C@H]2C1=O,composite z-score,Albumin (Bos taurus),0.275
same,composite Z-score,[1],-0.754 (inactive)
same,composite z-score,[2],-0.0043
same,composite z-score,[3],-0.154
same,composite z-score,[4],0.003
same,composite z-score,[5],0.0888
same,composite z-score,[6],0.0278
same,composite z-score,Sam68 (KHDRBS1),0.449
same,composite z-score,[7],0.434
same,composite z-score,[8],1.01
same,composite z-score,[9],-0.34
same,composite z-score,[10],0.741
same,composite z-score,[11],-0.115
same,composite z-score,[12],0.7
same,composite z-score,[13],0.696
same,composite z-score,[14],0.884
same,z-score,[15],0.0237
same,composite z-score,Lefty1,0.537
same,composite z-score,[16],0.132
same,z-score,[17],0.597 (inactive)
O=C1[C@H]2[C@H]3[C@H](O)[C@H](O)CC(=NOC[C@@H](O)COCc4ccco4)[C@@H]3CC[C@H]2C(=O)N1C1CCCCC1,composite z-score,Albumin (Bos taurus),0.0451
same,composite Z-score,[1],-0.415 (inactive)
same,composite z-score,[2],0.149
same,composite z-score,[3],-0.251
same,composite z-score,[4],0.057
same,composite z-score,[5],-0.39
same,composite z-score,[6],-0.0177
same,composite z-score,Sam68 (KHDRBS1),0.827
same,composite z-score,[7],1.52
same,composite z-score,[8],-0.421
same,composite z-score,[9],0.0182
same,composite z-score,[10],-0.244
same,composite z-score,[11],-0.569
same,composite z-score,[12],-0.811
same,composite z-score,[13],1.22
same,composite z-score,[14],1.37
same,z-score,[15],-0.144
same,composite z-score,Lefty1,1.58
same,composite z-score,[16],-0.284
same,z-score,[17],0.0055 (inactive)
